# Laboratory results taken from PubChem BioAssay AID1159580 (chemical genetic matrix, 2015).
# Out of some 5,500 compounds screened, about 2,000 (36%) were called active. About 18% were inconclusive and are not listed. The list shows a part of the results. Values without a mark were called inactive. No stated cut-off is given here; in the data, active means normalized growth mostly below about 0.91 (no sharp cut-off); inconclusive means no clear call, values can overlap the other calls; inactive means mostly above about 0.92.
# Assay: chemical genetic growth profiling, strain panel (AID 1159580);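 further: tested at 20 µM; growth read once vehicle control cultures reached saturation at 30 °C; 1 = growth at the plate median or of vehicle wells; lower values mean less growth of the strain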
# Conditions: growth OD
# [1] = S. cerevisiae deletion strains, locus YAL013W, strain DEP1, hits give low values
# [2] = S. cerevisiae deletion strains, locus YGR078C, strain PAC10, hits give low values
# [3] = S. cerevisiae deletion strains, locus YJR075W, strain HOC1, hits give low values
# [4] = S. cerevisiae deletion strains, locus YPL055C, strain LGE1, hits give low values
# [5] = S. cerevisiae deletion strains, locus YPL241C, strain CIN2, hits give low values
compound,measurement,setting,value
NC(=O)CI,normalized growth,[1],0.951
same,normalized growth,"S. cerevisiae deletion strains, locus YAL040C, strain CLN3, hits give low values",0.968
same,normalized growth,"S. cerevisiae deletion strains, locus YCL061C, strain MRC1 (second series), hits give low values",0.98
same,normalized growth,"S. cerevisiae deletion strains, locus YDR363W, strain ESC2, hits give low values",0.988
same,normalized growth,"S. cerevisiae deletion strains, locus YER002W, strain NOP16, hits give low values",0.949
same,normalized growth,[2],0.907 (active)
same,normalized growth,"S. cerevisiae deletion strains, locus YGR229C, strain SMI1, hits give low values",0.942
same,normalized growth,[3],0.966
same,normalized growth,"S. cerevisiae deletion strains, locus YNL175C, strain NOP13, hits give low values",0.947
same,normalized growth,"S. cerevisiae deletion strains, locus YNL197C, strain WHI3, hits give low values",0.936
same,normalized growth,"S. cerevisiae deletion strains, locus YNL224C, strain SQS1, hits give low values",0.972
same,normalized growth,"S. cerevisiae deletion strains, locus YOR083W, strain WHI5 (second series), hits give low values",0.792 (active)
same,normalized growth,[4],0.956
same,normalized growth,[5],0.966
NC(=O)CCSCCC(N)=O,normalized growth,[1],0.992
same,normalized growth,"S. cerevisiae deletion strains, locus YBR229C, strain ROT2, hits give low values",0.995
same,normalized growth,"S. cerevisiae deletion strains, locus YDL101C, strain DUN1, hits give low values",0.996
same,normalized growth,"S. cerevisiae deletion strains, locus YDL134C, strain PPH21, hits give low values",1.02
same,normalized growth,"S. cerevisiae deletion strains, locus YDR150W, strain NUM1, hits give low values",0.999
same,normalized growth,"S. cerevisiae deletion strains, locus YEL061C, strain CIN8, hits give low values",1.01
same,normalized growth,[2],0.988
same,normalized growth,"S. cerevisiae deletion strains, locus YHR030C, strain SLT2, hits give low values",0.972
same,normalized growth,"S. cerevisiae deletion strains, locus YHR087W, strain rtc3, hits give low values",1
same,normalized growth,"S. cerevisiae deletion strains, locus YJR043C, strain POL32, hits give low values",0.976
same,normalized growth,[3],1
same,normalized growth,"S. cerevisiae deletion strains, locus YLR039C, strain RIC1, hits give low values",1.02
same,normalized growth,"S. cerevisiae deletion strains, locus YLR058C, strain SHM2 (second series), hits give low values",0.997
same,normalized growth,"S. cerevisiae deletion strains, locus YLR085C, strain ARP6, hits give low values",1.06
same,normalized growth,"S. cerevisiae deletion strains, locus YLR262C, strain YPT6, hits give low values",1.03
same,normalized growth,"S. cerevisiae deletion strains, locus YML094W, strain GIM5, hits give low values",1.01
same,normalized growth,"S. cerevisiae deletion strains, locus YMR219W, strain ESC1, hits give low values",1.01
same,normalized growth,"S. cerevisiae deletion strains, locus YMR263W, strain SAP30, hits give low values",0.991
same,normalized growth,"S. cerevisiae deletion strains, locus YMR307W, strain GAS1, hits give low values",1.09
same,normalized growth,"S. cerevisiae deletion strains, locus YNL153C, strain GIM3, hits give low values",0.979
same,normalized growth,"S. cerevisiae deletion strains, locus YNL298W, strain CLA4 (second series), hits give low values",0.988
same,normalized growth,"S. cerevisiae deletion strains, locus YNL322C, strain KRE1, hits give low values",1.03
same,normalized growth,"S. cerevisiae deletion strains, locus YNR030W, strain Alg12, hits give low values",0.981
same,normalized growth,[4],1.02
same,normalized growth,[5],0.995
same,normalized growth,"S. cerevisiae deletion strains, locus YPR135W, strain CTF4, hits give low values",0.92
same,normalized growth,"S. cerevisiae strains, strain wild type, hits give low values",1.02
